Sampled rows, rich in hits. Any-hit rate of the full collection: about 3.1%.
12-hLO inh: 12-hLO (ALOX12) enzyme inhibition. P18054. purified 12-hLO, xylenol orange hydroperoxide absorbance. Potency, µM (series often up to 57.1 µM), for inactives: at the highest dose activity change, negative = inhibition, most hits filed as inhibitors. 150,000 compounds, 0.12% hits; note: potency is the fitted concentration of half-maximal effect; nearly all actives have a fitted effect of over 55% in size
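Purified human 12hLO (150 nM), preincubated 15 min with compound, then 40 uM arachidonic acid for 30 min, room temperature, Hepes pH 7.0 with 0.01% Triton X-100. Hydroperoxide detected by ferrous iron/xylenol orange; 573/405 nm absorbance ratio gives reaction progress.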
PNC assembly inh: inhibitors of perinucleolar compartment assembly | PC3M PTB-GFP, PNC prevalence imaging, 16 h; active compounds read low | activity change (PNC), negative = inhibition, % at 10 µM | 140,000 compounds, 3.1% hits | AID 2417;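 active = readout at or below -70, meaning at least 70% loss of cells showing the perinucleolar compartment, a nuclear body marking cancer cells; inconclusive = readout between -30 and a set limit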;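 note: plate controls were DMSO wells for no effect and camptothecin positive control wells for full effect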
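Read-out is percentage of cells bearing a perinucleolar compartment, from automated 20x imaging of fixed, Hoechst-stained PC3M PTB-GFP cells. Cells were seeded 4 h, then exposed 16 h to compound (23 nl of library stock) in duplicate plates.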
ALOX15B inhib: blocks human 15-lipoxygenase 2 activity. purified 15hLO-2, xylenol orange hydroperoxide absorbance. Potency, µM (top dose mostly 57.1 µM), without a hit: top-dose activity change, negative = inhibition, hits mostly inhibitors. 110,000 compounds, 0.56% hits. AID 881; note: potency is the fitted concentration of half-maximal effect; nearly all actives have a fitted effect of over 60% in size
Target sequence (O15296 whole entry, looked up): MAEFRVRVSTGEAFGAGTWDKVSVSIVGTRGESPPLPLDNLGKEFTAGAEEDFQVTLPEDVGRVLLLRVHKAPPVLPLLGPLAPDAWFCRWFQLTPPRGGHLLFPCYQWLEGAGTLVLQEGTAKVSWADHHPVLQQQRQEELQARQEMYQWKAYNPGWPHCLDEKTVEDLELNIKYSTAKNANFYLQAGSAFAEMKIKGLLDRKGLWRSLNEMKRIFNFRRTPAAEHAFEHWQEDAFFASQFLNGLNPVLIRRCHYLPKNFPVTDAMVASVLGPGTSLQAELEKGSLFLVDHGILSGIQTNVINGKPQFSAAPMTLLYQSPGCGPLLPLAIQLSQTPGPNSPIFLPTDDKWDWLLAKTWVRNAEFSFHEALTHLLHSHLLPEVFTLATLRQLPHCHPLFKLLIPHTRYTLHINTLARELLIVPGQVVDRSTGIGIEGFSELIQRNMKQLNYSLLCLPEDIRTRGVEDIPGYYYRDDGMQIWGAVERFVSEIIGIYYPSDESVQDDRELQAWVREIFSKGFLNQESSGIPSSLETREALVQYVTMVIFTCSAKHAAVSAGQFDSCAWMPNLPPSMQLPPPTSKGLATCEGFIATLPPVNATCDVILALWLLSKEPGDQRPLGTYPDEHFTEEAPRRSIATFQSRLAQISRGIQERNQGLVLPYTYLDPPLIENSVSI
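Purified human 15hLO-2 (50 nM final) preincubated with compounds 15 min at room temperature in 25 mM Hepes pH 7.5, 0.01% Triton X-100, then 45 uM arachidonic acid added for 90 min; hydroperoxide detected via ferrous/xylenol orange, 573/405 nm absorbance ratio.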
Numbers without * were called inactive; [ ] = dose if it differs, or a comment. Unless noted, calls come from the whole dose curve; as a rule, active = well fitted curve in the direction sought with a large enough effect; inconclusive = small, poorly fitted or top-dose-only effect, or another doubt; inactive = no such curve, though single readings can be large; an effect the other way counts as inactive or inconclusive. Unless noted, % is set by controls: 0 for no effect and ±100 for the full control effect.

Results for CN(Cc1ccccc1)Cc1nc2c([nH]1)c(=O)n(C)c(=O)n2C ?
12-hLO inh: 3.1%; PNC assembly inh: -100.0*

How did Cc1ccccc1NC(=O)CSc1nc(N)c2c3c(sc2n1)CSC(C)(C)C3 do in these assays?
12-hLO inh: -2.5%; PNC assembly inh: -1.8

What do the screens show for `CC(OC(=O)C1=Cc2ccccc2OC1)C(=O)NC1CCCC1` (centres undefined)?
12-hLO inh: 6.0%; PNC assembly inh: -90.4*; ALOX15B inhib: 7.2%[11.4 µM]

What do the screens show for `Cc1cccc(N(CC(=O)NCc2ccccc2)C(=O)Cn2nnc(-c3ccc(C)o3)n2)c1`?
12-hLO inh: 0.7%; PNC assembly inh: -83.8*; ALOX15B inhib: -19.8%

How did Cc1ccc(C2CC(=O)Oc3ccc(O)cc32)cc1 (centres undefined) do in these assays?
12-hLO inh: -3.9%[0.00818 µM]; ALOX15B inhib: inconclusive

How did N=C1C(c2nc3ccccc3c(=O)[nH]2)=C(O)CN1CCO do in these assays?
12-hLO inh: -3.4%; PNC assembly inh: 26.2; ALOX15B inhib: 7.7%

What do the screens show for `O=C(O)C1C2C=CC(C3CC23)C1C(=O)O` (centres undefined)?
12-hLO inh: -6.4%; PNC assembly inh: -26.0

How did Cc1ccc(S(=O)(=O)NC(CC(=O)N2CCOCC2)c2ccco2)cc1 (centres undefined) do in these assays?
12-hLO inh: -3.3%; PNC assembly inh: -90.9*; ALOX15B inhib: 3.6%[11.4 µM]

Results for COc1cc(C2NC(=S)NC3=C2CCc2ccccc23)cc(OC)c1OC (centres undefined) ?
12-hLO inh: -2.5%; PNC assembly inh: inconclusive

What do the screens show for `CCOC(=O)C(C)Sc1nc2c(c(=O)[nH]c(=O)n2C)n1C/C=C(/C)Cl` (centres undefined)?
12-hLO inh: -8.3%; PNC assembly inh: 13.6; ALOX15B inhib: 7.9%

Results for COC(=O)c1ccc(N(C(=O)CNC(=O)c2ccco2)C(C(=O)NC2CCCC2)c2ccco2)cc1 (centres undefined) ?
12-hLO inh: 1.4%; PNC assembly inh: -13.7

Results for CCOC(=O)C(NC(=O)c1cccnc1)(Nc1cccc(C)n1)C(F)(F)F (centres undefined) ?
12-hLO inh: 5.3%; PNC assembly inh: 23.9; ALOX15B inhib: 1.5%

How did COc1ccc(Oc2ncc3nc(-c4cn(C)c5ccccc45)c(=O)n(CCC#N)c3n2)cc1 do in these assays?
12-hLO inh: -4.3%; ALOX15B inhib: -5.7%

Results for COc1ccc(-n2c(=O)c(-c3ccccc3)nc3cncnc32)cc1 ?
ALOX15B inhib: -3.9%

Results for Cc1cccc(NCCC#N)c1 ?
12-hLO inh: -3.1%; PNC assembly inh: -134.0*

How did CCN(C(=O)COC(=O)c1ccccc1Nc1cccc(C)c1C)C1CCS(=O)(=O)C1 (centres undefined) do in these assays?
12-hLO inh: -4.1%; PNC assembly inh: -14.4; ALOX15B inhib: 14.2%

What do the screens show for `N[C@H]1CCN(O)C1=O`?
12-hLO inh: -1.8%; ALOX15B inhib: 28.8%

How did Cc1n[nH]c(C)c1SCC(=O)Nc1ccc(F)cc1 do in these assays?
12-hLO inh: 1.7%; PNC assembly inh: -100.0*

What do the screens show for `O=C(O)C[C@H](NC(=O)CP(=O)(O)O)C(=O)O.[NH-][C@@H]1CCCC[C@@H]1[NH-].[Pt]`?
12-hLO inh: 1.1%[11.4 µM]; ALOX15B inhib: 2.0%[11.4 µM]

What do the screens show for `Cn1c(=O)c2c(nc(Oc3ccc(-c4ccccc4)cc3)n2C)n(C)c1=O`?
12-hLO inh: 10.7%; PNC assembly inh: inconclusive; ALOX15B inhib: -2.6%

Results for CCOC(=O)Nc1sc(C)c(C)c1C(=O)OCC ?
12-hLO inh: 2.5%; PNC assembly inh: -11.1

What do the screens show for `Cc1cccc(NC(=O)c2ccc(S(=O)(=O)C(F)F)cc2)c1C`?
12-hLO inh: -4.1%; PNC assembly inh: -100.0*

What do the screens show for `CC(C)n1c(=NC(=O)c2ccco2)c(C#N)cc2c(=O)n3ccccc3cc21`?
12-hLO inh: -3.5%; PNC assembly inh: -82.1*

How did O=C(CSC1=NC(=O)C(Cc2ccccc2)C(=O)N1)NC1CCCCC1 (centres undefined) do in these assays?
12-hLO inh: 0.1%; PNC assembly inh: inconclusive; ALOX15B inhib: 3.2%

What do the screens show for `COc1ccc2ccccc2c1/C=C\C(=O)c1ccccc1`?
12-hLO inh: -4.0%[11.4 µM]; ALOX15B inhib: 0.4%[11.4 µM]

What do the screens show for `CC(C)C[C@@H](CC(=O)N[C@@H](CCC(=O)O)CC(=O)O)NC(=O)[C@@H]1CNCC[C@H]1NC(=O)C[C@H](CCCN)NC(=O)C[C@H](CO)NC(=O)[C@@H]1CCCC[C@H]1N`?
12-hLO inh: -1.4%

Results for CC(C)(C)c1ccc(C(=O)Nc2ccc(N3CCOCC3)cc2)cc1 ?
12-hLO inh: -8.9%; PNC assembly inh: -28.5; ALOX15B inhib: 2.5%

How did CCOC(=O)C(NCc1ccccn1)(NC(=O)c1cccnc1)C(F)(F)F (centres undefined) do in these assays?
12-hLO inh: 10.2%; PNC assembly inh: -86.1*; ALOX15B inhib: 39.5%

Results for CC(C)NC(=O)Nc1cccs1 ?
12-hLO inh: -4.6%; PNC assembly inh: -100.0*

Results for CCC(C)OC(=O)c1cc(C)nc2c(Br)cc(Br)cc12 (centres undefined) ?
12-hLO inh: 1.7%; PNC assembly inh: -100.0*

Results for CC(C)c1ccc2c(c1)CCC1C(C)(C(N)=O)CCCC21C (centres undefined) ?
12-hLO inh: -6.6%; ALOX15B inhib: -3.1%

How did C/C(=N/NC(=O)c1cccs1)c1ccc(NC(=O)COc2ccc(Cl)cc2)cc1 do in these assays?
12-hLO inh: -2.1%; PNC assembly inh: 49.2; ALOX15B inhib: 10.4%

Results for CCC(C)C(NC(=O)OC(C)(C)C)C(=O)NC(Cc1ccccc1)C(=O)OC (centres undefined) ?
12-hLO inh: -1.2%; PNC assembly inh: inconclusive; ALOX15B inhib: 1.1%

Results for O=C(NC(Cc1c[nH]c2ccccc12)C(=O)N/N=C/c1cccc2ccccc12)c1cccs1 (centres undefined) ?
12-hLO inh: -1.1%; PNC assembly inh: -13.2

How did COc1ccc(CN2CCCC(C(=O)N3CCCC3)C2)cc1 (centres undefined) do in these assays?
12-hLO inh: -7.0%; PNC assembly inh: 54.3; ALOX15B inhib: -14.2%

How did COc1cccc(-c2nnc3n2N=C(c2cc(OC)ccc2OC)CS3)c1 do in these assays?
12-hLO inh: -3.7%; PNC assembly inh: -1.1; ALOX15B inhib: -5.5%

What do the screens show for `CC(C)c1ccc(C(=O)NCc2ccc(Cl)cc2)cc1`?
12-hLO inh: -18.1%; PNC assembly inh: -7.9

Results for COC(=O)C1C(=O)C2=C(CC1C)NC(C)=C(C(=O)OC(C)C)C2c1ccc(C)o1 (centres undefined) ?
12-hLO inh: -3.3%; PNC assembly inh: inconclusive; ALOX15B inhib: -4.8%

How did COc1cc(C(=O)N/N=C/c2cc([N+](=O)[O-])cs2)cc(OC)c1OC do in these assays?
12-hLO inh: 0.4%; PNC assembly inh: -102.6*

What do the screens show for `O=C(Nc1nc2c(s1)CCCC2)c1cccnc1`?
12-hLO inh: 4.6%; PNC assembly inh: 31.6; ALOX15B inhib: 4.3%

How did Nc1nnn(Cc2ccccc2)n1 do in these assays?
12-hLO inh: 7.6%; PNC assembly inh: -100.0*

Results for COc1ccc(-c2nc3cnc(OC)nc3n(C[C@H]3CCCO3)c2=O)cc1 ?
ALOX15B inhib: -8.5%

How did O=C1C(Nc2ccccc2)=C/C(=N/S(=O)(=O)c2cccs2)c2ccccc21 do in these assays?
12-hLO inh: 2.8%; PNC assembly inh: -81.4*

Assay outcomes deposited in PubChem BioAssay by National Center for Advancing Translational Sciences (NCATS).
